Screening results as filed in PubChem BioAssay.
Rows were chosen to be rich in hits. Some 2.3% of all compounds tested hit in one or more screens of this group.
GSTO1 inh: GSTO1 inhibition, counter-screen for RBBP9 inhibitors | P78417 | recombinant GSTO1, activity-based probe fluorescence polarization | inhibition, % at 5.96 µM | 1.1% of 300,000 active | AID 1974;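 active means inhibition above the campaign mean inhibition plus 3 SD, cut at about 35% in these data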
Target sequence (P78417 whole entry, looked up): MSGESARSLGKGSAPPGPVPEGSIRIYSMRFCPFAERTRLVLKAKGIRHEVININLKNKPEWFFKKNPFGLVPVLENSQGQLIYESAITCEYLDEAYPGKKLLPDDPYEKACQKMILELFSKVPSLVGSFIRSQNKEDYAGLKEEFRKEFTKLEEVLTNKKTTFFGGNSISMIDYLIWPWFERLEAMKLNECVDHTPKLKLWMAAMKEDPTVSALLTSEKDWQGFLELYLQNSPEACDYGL
PME-1 inh: PME-1 (human) inhibition; Q9Y570; 0.53% of 320,000 active; inhibition, % at 5.9 µM; recombinant PME-1, FP-Rh probe fluorescence polarization;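 active means inhibition above the campaign mean of all compounds plus 3 SD, cut at about 26% in these data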;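 further: competitive labeling of PME-1 active site by serine hydrolase directed probe; inhibitors block probe labeling so polarization falls and inhibition rises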
Target sequence (Q9Y570 whole entry, looked up): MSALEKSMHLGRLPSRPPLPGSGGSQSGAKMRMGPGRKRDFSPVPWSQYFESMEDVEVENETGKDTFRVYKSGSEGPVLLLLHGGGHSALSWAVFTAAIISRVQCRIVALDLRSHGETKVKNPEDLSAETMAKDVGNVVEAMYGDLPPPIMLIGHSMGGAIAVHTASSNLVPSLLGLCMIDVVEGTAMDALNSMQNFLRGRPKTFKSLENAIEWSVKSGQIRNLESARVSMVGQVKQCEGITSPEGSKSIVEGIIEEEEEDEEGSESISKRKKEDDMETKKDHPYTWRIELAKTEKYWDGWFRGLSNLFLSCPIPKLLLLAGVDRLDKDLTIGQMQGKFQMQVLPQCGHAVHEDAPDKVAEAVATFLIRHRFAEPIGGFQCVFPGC
pPAFAH FP inh: inhibitors of human plasma PAF acetylhydrolase (pPAFAH) | inhibition, % at 3.39 µM | 1.5% of 330,000 active | AID 463082 | recombinant pPAFAH, FP-rhodamine probe fluorescence polarization;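 active means inhibition above the mean inhibition across the screen plus 3 SD, cut at about 25% in these data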;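 further: inhibitors block binding of the rhodamine activity-based probe so polarization drops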
Fam108B counter: blocks mouse Fam108B hydrolase in RBBP9 counter-screen; recombinant Fam108B, FP-Rh probe fluorescence polarization; inhibition, % at 9.51 µM; 0.33% of 300,000 active; AID 1947;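 active means inhibition above the screen mean inhibition plus 3 SD, computed separately per campaign, cut at about 18% in these data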;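 further: inhibitors lower polarization as less probe binds the enzyme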
PAD4 FP inh: blocks human protein arginine deiminase 4; Q9UM07; recombinant PAD4, RCA probe fluorescence polarization; inhibition, % at 6.36 µM; 0.41% of 330,000 active; AID 485272;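 active means percent inhibition above a cutoff equal to the mean of all tested compounds plus 3 SD, cut at about 15% in these data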
Of the large screens only hits and unclear results are named; the others gave an inactive call.

Cc1cccc(N=Cc2cc3c(cc2[N+](=O)[O-])OCO3)c1	pPAFAH FP inh 28
C=CCN1C(=O)/C(=C2/Sc3ccccc3N2C)SC1=Nc1c(C)n[nH]c1C	none
CC(O)CNC(=O)Cc1cc(=O)[nH]c(=O)[nH]1 (centres undefined)	none
Cc1ccc(/C=C(\CCC(=O)O)c2nc3ccccc3s2)cc1[N+](=O)[O-]	none
Cc1ccc(/C=C/C(=O)NCCc2cccc(Cl)c2)o1	none
CCC(=O)Nc1cc2c(C)cc(=O)oc2cc1C	none
CCCCn1c(N)c(N(CC(C)C)C(=O)c2ccc(S(=O)(=O)N3CCC(C)CC3)cc2)c(=O)[nH]c1=O	pPAFAH FP inh 32
O=C(COC(=O)CCC1CCCC1)NCc1ccc(Cl)cc1	pPAFAH FP inh 29.6
C=CCN1C(=O)/C(=C2/Sc3ccccc3N2CCCS(=O)(=O)O)SC1=S	pPAFAH FP inh 25
Cc1ccc(Oc2coc3cc(OC(=O)c4cccs4)ccc3c2=O)cc1	none
O=C(Cn1cc[n+](CC(=O)c2ccc(Cl)cc2Cl)c1)c1ccc(Cl)cc1Cl	pPAFAH FP inh 33
Cc1cc(=O)oc2c3c(cc(OCC(=O)NC(Cc4ccc(Cl)cc4)C(=O)O)c12)OC(C)(C)CC3 (centres undefined)	pPAFAH FP inh 27.0
COc1ccccc1NC(=O)c1cc2c(CO)cnc(C)c2oc1=Nc1ccc(OC)c(OC)c1	pPAFAH FP inh 25
COc1cc2c(cc1OC)C(c1ccc(Cl)cc1)CC(=O)N2 (centres undefined)	none
CN(Cc1ccccc1)C(=O)CSc1cc(=O)n(C)c2ccccc12	pPAFAH FP inh 29
COc1ccc(CCN2C(=O)N[C@@H](C(C)C)C2=O)cc1	none
CN(Cc1ccccc1)C(=O)COC(=O)c1ccc2c(c1)OCO2	pPAFAH FP inh 26
CCOc1ccc(N2C(=O)C(c3ccccc3)=C(c3nc4ccccc4s3)C2NC(C)=O)cc1 (centres undefined)	pPAFAH FP inh 26
CCCCn1c(N)c(N(CC(C)C)C(=O)c2ccc(S(=O)(=O)N3CCCCCC3)cc2)c(=O)[nH]c1=O	none
Oc1ccc(/C=N/N2CCN(C3c4ccccc4-c4ccccc43)CC2)cc1O	GSTO1 inh 44, pPAFAH FP inh 33
O=C(O)CC1Sc2ccccc2NC1=O (centres undefined)	none
CCOC(=O)N1CC=C2C(C#N)=C(N)C(C#N)(C#N)[C@H](c3ccccc3OCC)[C@H]2C1	PME-1 inh 27
CC1=C(C(=O)OCC(C)C)C2(O)C(=O)c3ccccc3C2(O)N1 (centres undefined)	GSTO1 inh 68
Cc1[nH]c2ccccc2c1N=Nc1cccc(C(=O)O)c1	none
O=C(Cc1ccsc1)NNC(=O)c1ccc(F)cc1	none
COc1ccc(-c2c3c(=O)n(C)c(=O)n(C)c3cn2C2CCCCC2)cc1	pPAFAH FP inh 25
CCOC(=O)Cn1c(=O)oc2cc(S(=O)(=O)NCCc3ccc(C)cc3)ccc21	pPAFAH FP inh 29
CS(=O)(=O)Nc1ccccc1C(=O)Nc1cccc(Cl)c1	none
COC(=O)CCCN1C(=O)NC(c2ccc(-c3ccccc3)cc2)C(C(=O)OCc2ccccc2)=C1C (centres undefined)	pPAFAH FP inh 27 (no result: GSTO1 inh, PME-1 inh, Fam108B counter)
NC(=O)COC(=O)c1sc2ccccc2c1Cl	none
Cc1cccc(Nc2nnc(SC/C(O)=C(\C#N)c3nc4ccccc4[nH]3)s2)c1	pPAFAH FP inh 25
Cc1ccc(N(CC(=O)NC2CCCCC2)S(=O)(=O)c2cccs2)cc1	none
COc1cccc(/C=N/Nc2ncnc3c2[nH]c2ccc(C)cc23)c1OC	GSTO1 inh 37
O=C(NCc1cccnc1)c1ccc(-c2cccc(Cl)c2Cl)o1	none
CN(Cc1ccccc1)C(=O)COC(=O)c1ccc2ccccc2n1	pPAFAH FP inh 25
CC1=CC(C)(C)N(C(=O)CN2C(=O)c3ccccc3C2=O)c2ccccc21	none
Cc1csc(NC(=O)CSc2nccn2C)n1	none
CCOC(=O)Cn1c(=O)oc2cc(S(=O)(=O)Nc3ccc(F)cc3)ccc21	pPAFAH FP inh 28
N#C/C(=C/c1ccc(N2CCOCC2)o1)c1ccc(Cl)cc1	Fam108B counter 21
O=C(N/C=C/c1ccco1)OCc1ccccc1	pPAFAH FP inh 26
CC(C)c1ccc(OCc2ccc(C(=O)NN3CCN(C)CC3)o2)cc1	none
Cc1ccc(S(=O)(=O)Nc2cc(C(C(=O)OC(C)C)C(=O)C(F)(F)F)c(O)c3ccccc23)c(C)c1 (centres undefined)	GSTO1 inh 44
CCOC(=O)C(N)CSC1CC(=O)N(c2ccc(C(=O)OC)cc2)C1=O (centres undefined)	none
COc1ccc(S(=O)(=O)/N=C2/NC(=O)/C(=C\c3cc(OC)c(OC)cc3[N+](=O)[O-])S2)cc1	none
O=C(NCCNC(=O)c1ccc(-c2ccc(Cl)c(Cl)c2)o1)c1cnccn1	none
Cc1cc(C(=O)OCC(=O)NC(=O)c2cccn2C)c2ccccc2n1	none
FC(F)(F)c1nc2cc3nc4ccccc4[nH]c3cc2n1	pPAFAH FP inh 31
CCc1nc(Nc2ccccc2)c2oc3ccccc3c2n1	none
Cc1ccc(/C=N/Nc2ccc(C(=O)O)cc2)s1	pPAFAH FP inh 26
NS(=O)(=O)c1ccc(CCNC(=O)c2ccc(C(=O)c3ccccc3)cc2)cc1	none
O=C1NC(=Nc2ccccc2)/C(=C/c2ccco2)S1	pPAFAH FP inh 34
CCOC(=O)N1CC=C2C(C#N)=C(N)C(C#N)(C#N)[C@H](c3ccc(OC(C)C)c(OCC)c3)[C@H]2C1	PME-1 inh 41
O=C(COC(=O)c1sc2ccccc2c1Cl)NCC1CCCCC1	pPAFAH FP inh 27
NC1=NC(=O)/C(=C/c2cn(Cc3ccccc3)c3ccccc23)S1	none
Cn1c2ccccc2c2cc(/C=N/NC(=O)c3cc(O)cc(O)c3)ccc21	pPAFAH FP inh 30
C#CCSc1nnc(-c2sc(-c3ccccc3)nc2C)n1C	GSTO1 inh 73.8
Cc1ccccc1N=Cc1cc2c(cc1O)OC(N)=C(C#N)C2c1ccccc1 (centres undefined)	pPAFAH FP inh 26
Cc1cc2c(cc1S(=O)(=O)Nc1ccc(OC(F)(F)F)cc1)OCC(=O)N2	pPAFAH FP inh 34
COc1ccc(OCCCC(=O)OCC(=O)Nc2ccc(Cl)cn2)cc1	pPAFAH FP inh 26.4
CC1=C(/C=C/C(C)=C/C=C/C(C)=C\C(=O)O)C(C)(C)CCC1	pPAFAH FP inh 28
Cc1ccc(CNC(=O)COc2ccc(C(=O)c3ccc(F)cc3)cc2)cc1	GSTO1 inh 56
CCOc1ccc(CCNS(=O)(=O)c2cc3c(cc2C)NC(=O)CO3)cc1OCC	none
C=CCNC1=C(Cl)C(=O)c2ccccc2C1=O	GSTO1 inh 68
COc1ccc(C2NC(=O)N(CCCC(=O)O)C(C)=C2C(=O)OCc2ccccc2)cc1 (centres undefined)	none
CCN(C[C@H]1N[C@@](Cc2ccccc2)(C(=O)OC)[C@H]2C(=O)N(C)C(=O)[C@@H]12)S(=O)(=O)c1ccc(OC)cc1	none (no result: GSTO1 inh, PME-1 inh, Fam108B counter)
Cc1ccc(S(=O)(=O)N2CCCC(C(=O)Nc3ccc(C(=O)O)cc3)C2)cc1Cl (centres undefined)	none
